# Measured values: PubChem BioAssay AID1457 (National Center for Advancing Translational Sciences (NCATS), 2008)
# In all, about 210,000 compounds went through this assay and about 730 (0.35%) were called active. Inconclusive results (about 1%) are left out. Many of the other results were omitted from the sample, so actives are more common in it than they were. Values without a mark were called inactive. The call rests on the fitted dose curve; in most records, active means well fitted inhibition curve with a large enough effect; inconclusive means small, poorly fitted or top-dose-only effect; inactive means no such curve, though single readings can be large or run the other way.
# Assay: qHTS Assay for Identifying the Cell-Membrane Permeable IMPase Inhibitors: Potentiation with Lithium;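 further: IP1 builds up when IMPase is blocked and the TR-FRET signal falls; nearly all actives have a fitted effect of over 50% in size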;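 on activity, negative = IMPase inhibition: plate controls were basal vehicle for no effect and high inhibitor control for full effect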
# Conditions: CHO-M1 cells, IP1 TR-FRET (IP-One), carbachol + lithium; series mostly up to 59.4 µM; activity, negative = IMPase inhibition: at the top concentration
# From the text: NIH Chemical Genomics Center [NCGC]
# NIH Molecular Libraries Probe Production centers Network [MLPCN]
# Assay Submitter (PI): Wei Zheng
# Lithium has been widely used for the treatment of bipolar disorder. But lithium has a narrow therapeutic index and it can cause side effects such as thirst, weight gain, tremor, polyuria and memory problems. Although the mechanism for lithium action in treatment of bipolar disorder is still not fully understood, inhibition of inositol monophosphatase (IMPase) and the subsequent depletion of the inositol pool in living cells have been implicated as the primary therapeutic benefit of lithium therapy. Therefore, a selective IMPase inhibitor with reduced side effects might be a good drug candidate to replace lithium for the treatment of bipolar disorder. Several IMPase inhibitors have been discovered previously. However, they are not suitable for therapeutic use because of their poor cell membrane penetrability or oral bioavailability; the development of new cell-permeable IMPase inhibitors is needed.
# IMPase catalyzes the hydrolysis of inositol-1-phosphate (IP1) to release free inositol. Binding of an agonist to a Gq coupled GPCR results in the activation of PLC, which hydrolyzes the PIP2 to form inositol-1,4,5-trisphosphate (IP3) and diacyl glycerol (DAG). While DAG activates protein kinase C (PKC), IP3 triggers the elevation of intracellular free Ca2+. The IP3 is very rapidly inactivated by hydrolysis to IP2, IP1 and then inositol by a series of enzymes including IMPase. Free inositols are used for synthesis of PI and thus start another inositol cycle.
# To identify new cell-permeable IMPase inhibitors, we developed a cell-based IMPase assay in which the cytosolic IP1 is measured by a time-resolved fluorescence resonance energy transfer (TR-FRET) assay. In this assay, an IP1 specific antibody is used to detect the labeled IP1 tracer. When the cell lysate contains the elevated IP1 due to the inhibition of IMPase, the TR-FRET between the labeled antibody and IP1 tracer is disrupted resulting in a reduction in the total signal. Since the TR-FRET is used, this cell-based assay is a homogenous assay without cell wash and medium change that is suitable for assay miniaturization and HTS. In this particular assay, a small amount of lithium is added to potentiate the response of weak activators.
# NCGC Assay Protocol Summary:
# A Chinese hamster ovary (CHO) cell line stably expressing the M1 receptor (CHO-M1) was obtained from ATCC and maintained in F-12 Kaighn's media (Invitrogen, Carlsbad, CA) supplemented with 10 % FBS, 100 units/ml penicillin, 100 ug/ml streptomycin and 250 ug/ml geneticin at 37C, 5% CO2 in a humidified atmosphere. Before the assay, aliquots of cells were frozen and stored at -135C. The assay was performed in 1536-well format. Data are reported for both the ratio of the two emission wavelengths, and also for the component 'donor' channel, Em2=620. […] AC50 values were determined from concentration-response data modeled with the standard Hill equation.
# (1) Frozen CHO-M1 cells were thaw, washed once with fresh media and resuspended in F12K media containing 10% FBS, 100 units/ml penicillin and 100 ug/ml streptomycin. Cells were plated at 4ul/well (2000 cells) in white, tissue culture treated 1536-well plates, and then cultured at 37C, 5 % CO2 for 16 to 30 hours.
# (2) Add 23 nl/well of compound in DMSO solution. The final titration for each compound was between 0.6 nM and 46 uM.
# (4) Incubation at 37C, 5 % CO2 for 30 min.
# (5) Add 1 ul/well of d2-conjugated IP1 (d2-IP1) and 1 ul/well of Eu+ cryptate conjugated anti-IP1 antibody (Eu+-Ab) prepared in the cell lysis buffer, both from the IP-One kit (Cisbio, MA).
# (6) Incubate at room temperature for 10 minutes.
# (7) Detect the assay plate (Ex = 320, Em1 =665 and Em2 620) in a ViewLux plate reader.
# Potency means the concentration at half of the fitted maximal effect.
Structure (SMILES),Potency,"activity, negative = IMPase inhibition"
CN(C)c1nc(-c2cccnc2)nc(-c2ccc(Cl)cc2)c1C#N,7.94 µM (active),
Cc1cc(NCc2ccco2)n2c(nc3ccccc32)c1C#N,,20.5% [at 38.3 µM]
Cc1cc2oc(=O)cc(-c3ccccc3)c2c(C)c1/C=C/c1ccc(F)cc1,,-7.25%
O=c1c(O)c(Br)ccc2c(Br)c(O)c(O)c(O)c12,,38.1%
Cc1ccc(NC(=O)O[C@@H]2C(=O)c3cc(Br)ccc3O[C@H]2c2ccc3c(c2)OCO3)cc1Br,,9.18%
CN(c1nc2ccccc2n2c(-c3ccco3)nnc12)S(=O)(=O)c1ccccc1,7.94 µM (active),
COc1cccc(Cn2c(=O)c(-c3ccccc3)nc3cnc(OC)nc32)c1,,24.5%
CC(N)(C(=O)O)c1ccc(-c2nn[nH]n2)cc1 (configuration not stated),,-8.09%
Cc1nc2cc(NC(=O)CSc3nc4c(C)cccc4cc3C#N)ccc2s1,11.2 µM (active),
COc1cc(C2/C(=C(\O)c3ccc4c(c3)CC(C)O4)C(=O)C(=O)N2Cc2ccco2)ccc1O (configuration not stated),,-13.8%
O=C1C(=O)N(CCN2CCOCC2)C(c2ccccn2)/C1=C(/O)c1ccc(Cl)cc1 (configuration not stated),,7.49%
O=C(Nc1ccc(Sc2ccc(Br)cc2)cc1)c1ccco1,,6.53% [at 38.3 µM]
COc1ccc2c(c1)O[C@@H](c1ccc3c(c1)OCO3)[C@H](OC(=O)NCc1ccco1)C2=O,,-3.02%
COc1ccc(CC(=O)Nc2ccc(-c3nnc(-c4ccccc4)o3)cc2)cc1,10 µM (active),
Nc1c(C(=O)NCc2ccccc2)sc2nc3c(cc12)C(=O)CCC3,,-0.997% [at 38.3 µM]
COc1ccc2c(c1)O[C@@H](c1ccc3c(c1)OCO3)[C@H](OC(=O)NCCc1ccc(OC)c(OC)c1)C2=O,,-14.2%
CCCCCCCC[C@@H](O)/C=C/C=C/C=C\[C@@H](O)CCCC(=O)O,,6.73%
Cc1cccc([C@H]2[C@@H]3C=CC[C@@H](C)[C@@H]3C(=O)N2Cc2ccccc2)c1,,6.4%
Cc1ccc(S(=O)(=O)N2CC(=O)Nc3ccccc32)cc1C,,-2.99% [at 38.3 µM]
CCOC(=O)c1c(NC(=O)CSc2nnc(Cc3csc(N)n3)n2C)sc(C)c1C,,36% [at 38.3 µM]
Cc1ccc(C)c(S(=O)(=O)N2CC(=O)Nc3ccccc32)c1,,21.6% [at 38.3 µM]
COC(=O)C/C=C/[C@@H](C)[C@H](NC(=O)OCC(Cl)(Cl)Cl)c1ccccc1,,3.99%
Cc1cc(C)c(C#N)c(SCC(=O)Nc2ccccc2)n1,,-12.8%
CC1(OC(=O)c2ccc(Cl)nc2)C(=O)Cc2cc(-c3ccsc3)ncc2C1=O (configuration not stated),,9.99%

Structure (SMILES),Potency,"activity, negative = IMPase inhibition"
c1ccc2sc(SCCSc3nc4ccccc4s3)nc2c1,,-2.64%
CCOC(=O)c1c(-c2ccc(C)cc2C)csc1NC(=O)CSc1nnnn1C,,9.77% [at 38.3 µM]
Cc1c(Cc2ccccc2)c(=O)oc2cc(OCC(N)=O)ccc12,,-7.11%
C/C=C(\C)C(=O)O[C@H]1CC(C)=C2C(=O)C=C(C)C2[C@@H]2OC(=O)[C@@](C)(OC(=O)C=C(C)C)C21 (some centres not stated),,-1.2%
O=C1OCCN1C(=O)[C@H]1[C@H](c2ccccc2)C(c2ccc(F)cc2)=NN1c1ccccc1,,-13.4%
NNc1nnc(NN)c2ccccc12,,11.6%
COc1ccccc1C1/C(=C(/O)c2ccc(OC(C)C)cc2)C(=O)C(=O)N1c1cc(C)on1 (configuration not stated),,6.7% [at 38.3 µM]
COC/C=C/C1=CC2=CC(=O)C(C)(OC(=O)CCC(=O)OC)C(=O)C2=CO1 (configuration not stated),,0.633%
O=C(NCc1cccs1)c1cc(-c2ccccn2)nc2ccc(Br)cc12,6.31 µM (active),
Cc1ccc(-c2cccc([C@H]3[C@@H]4C=CC[C@@H](C)[C@@H]4C(=O)N3Cc3ccccc3)c2)cc1,,10%
Cc1nonc1NC(=O)CSc1nc2ccccc2cc1C#N,,-6.66%
CCOC(=O)Cn1c(N)c(C(=O)OC)sc1=S,,-4.7% [at 38.3 µM]
COc1ccc(-c2nc3cnc(N(C)C)nc3n(Cc3cccs3)c2=O)cc1,,1.78%
Cc1ccc2nc(-c3ccncc3)cc(C(=O)Nc3ccc(OC(F)F)cc3)c2c1,,16.8%
O=C1CN(c2nc(-c3ccccc3)c3cc(Br)ccc3n2)c2ccccc2N1,12.6 µM (active),
CCOC(=O)C1=C(C)c2ccccc2OC1(C)C(=O)OCC (configuration not stated),,-2.23%
CC1=C2[C@@H](O)[C@H]([C@@H](C)C(=O)NCCC(C)C)CC[C@@]2(C)C=CC1=O,,2.85%
CC[C@H](C)[C@@H](NC(=O)O[C@@H]1C(=O)c2cc(OC)ccc2O[C@H]1c1cccc(OC)c1)C(=O)OC,,18.9%
CC(O)[C@@H](N)C(=O)O (some centres not stated),,12%
COc1ccc(-c2nc3c(c4c2C[C@H](c2ccccc2)OC4)CN(C(=O)c2ccco2)CC3)c(C)c1,,4.59%
O=C1OCCN1C(=O)[C@H]1[C@H](c2ccc(F)cc2)C(c2ccccc2)=NN1c1ccc(Br)cc1,,0.301%
O=C(O)C[C@@H]1NC(=O)[C@H](Cc2ccccc2)NC1=O,,-10.9%
Cc1ccccc1OC/C(O)=C(\C#N)c1nc2ccccc2[nH]1,12.6 µM (active),
